Assay outcomes from PubChem.
Sampled rows, rich in hits. Any-hit rate of the full collection: about 17%.
HepG2 viability – kills HepG2 cells in TGF-b inhibitor counter-screen | HepG2 CAGA-GFP viability, ATP luminescence, 18 h | Potency, µM (top dose mostly 46.1 µM), without a hit: at the top dose activity change, negative = cytotoxicity, usual class: cytotoxic | 410,000 compounds, 0.76% hits | AID 588856
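CellTiter-Glo luminescence gave cytotoxicity after 18 hours at 37 degrees C. The cells were HepG2 CAGA-GFP in 1% FBS DMEM, stimulated with 500 pg/mL TGF-beta after compound addition. %Activity was normalised to no-cell wells (complete cell-killing) and DMSO (no toxicity), and curves were fitted and classified.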
HT1080NT lethal – kills 2HG-producing HT-1080-NT fibrosarcoma cells; HT-1080-NT fibrosarcoma viability, CellTiter-Glo ATP luminescence, 48 h; 360,000 compounds, 1.6% hits; Potency, µM (highest dose often 46.1 µM), inactives show top-dose activity, negative = less viability, actives largely listed as cytotoxic;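 note: NT is the 2HG producing partner of a matched IDH1 knockdown line; 0% = DMSO-treated cells and -100% = media-only wells without cells; nearly all actives have a fitted effect of over 55% in size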
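A 48-hour cytotoxicity screen used HT-1080-NT cells plated 2 hours before compound delivery. ATP-based CellTiter-Glo luminescence measured viability, normalized to DMSO and no-cell controls.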
TDP1 cell CPT – DT40-hTDP1 cell growth loss with CPT | chicken DT40 Tdp1-/-;hTDP1 cells + 20 nM CPT, ATP luminescence, 48 h | 420,000 compounds, 12% hits | Potency, µM (top dose mostly 46.2 µM), for inactives: at the highest dose activity change, negative = growth inhibition, actives largely listed as inhibitors; note: % is set by controls: 0 for no effect and ±100 for the full control effect; nearly all actives have a fitted effect of over 55% in size
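Chicken DT40 Tdp1-/- cells stably complemented with human TDP1 were seeded at 400 cells/well in medium containing 20 nM camptothecin, exposed to pin-transferred compounds, and grown at 37 °C for at least 48 hr. Viability was read as ATP luminescence.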
TGFb SMAD3 inh – blocks TGF-b signaling | HepG2 CAGA-GFP TGF-b/SMAD3 reporter, GFP fluorescence, 18 h; TGF-beta stimulated, 500 pg/mL final | Potency, µM (highest dose often 46.1 µM), for inactives: at the top dose activity, negative = inhibition, actives largely listed as inhibitors | 410,000 compounds, 1.2% hits | AID 588855; note: % is set by controls: 0 for no effect and ±100 for the full control effect; nearly all actives have a fitted effect of over 65% in size
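Cell-based qHTS in HEPG2 carrying a CAGA-GFP Smad reporter; compounds added before 500 pg/mL final TGF-beta, 18 h incubation at 37 degrees C, GFP fluorescence quantified per cell by imaging cytometry.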
HT1080 IDH1KD tx – HT-1080 IDH1 knockdown cell toxicity (counter line); HT-1080 IDH1 knockdown viability, ATP luminescence, 48 h; Potency, µM (doses to about 46.1 µM), without a hit: at the highest dose activity, negative = toxicity, hits mostly cytotoxic; 360,000 compounds, 2% hits; AID 686971;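 note: 0% = DMSO wells and -100% = cell-free medium wells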
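Using the IDH1-knockdown HT-1080 line run in the same batch and compound series as the NT line, viability after 48 h at 37 °C was determined by CellTiter-Glo luminescence and expressed as % activity.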
TDP1 cell noCPT – qHTS for Inhibitors of human tyrosyl-DNA phosphodiesterase 1 (TDP1): qHTS in cells in absence of CPT. DT40 Tdp1-/- hTDP1 cells, no CPT, ATP luminescence, 48 h. Potency, µM (doses to about 46.2 µM), inactives show at the top dose activity change, negative = growth inhibition, most hits filed as inhibitors. 420,000 compounds, 15% hits. AID 686978, 2013; note: % is set by controls: 0 for no effect and ±100 for the full control effect; nearly all actives have a fitted effect of over 55% in size
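Camptothecin absent (DMSO only). Human TDP1-complemented DT40 knockout cells, 400 cells/well, 37 °C for minimum 48 hr; ATP measured via CellTiter-Glo, 30 min dark incubation, luminescence.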
* = called active by the depositor; ? = inconclusive; · = not tested or not shown; [ ] = dose if it differs, or a comment. Calls come from the whole dose curve; as a rule, active = well fitted curve in the direction sought with a large enough effect; inconclusive = small, poorly fitted or top-dose-only effect, or another doubt; inactive = no such curve, though single readings can be large; an effect the other way counts as inactive or inconclusive. Potency is the fitted concentration of half-maximal effect.

SMILES	HepG2 viability	HT1080NT lethal	TDP1 cell CPT	TGFb SMAD3 inh	HT1080 IDH1KD tx	TDP1 cell noCPT
O=c1c2ccccc2nc(/C=C/c2ccccn2)n1-c1ccccc1	1%	15%	-25%	-12%	14%	-20%
O=c1c2ccccc2nc(Cc2ccccc2)n1-c1cccc(O)c1	-5%	-11%	15µM*	?	-10%	21µM*
CCCCCN=C(N)N/N=C/c1c[nH]c2ccc(OC)cc12	16µM*	2.9µM*	2.9µM*	?	5.8µM*	2.6µM*
c1ccc2c(CN3CCCCC3)c[nH]c2c1	-29%	-1%	8.2µM*	0%	-4%	?
NC(=O)c1c(NC(=O)c2ccc(S(=O)(=O)N(CCCl)CCCl)cc2)sc2c1CCCCC2	-23%	3%	10µM*	-11%	1%	15µM*
CCCNC(=O)N1[C@H]2CC[C@@H]1C(C(=O)OC)=C(c1cccc(C#N)c1)C2	-3%	14%	-14%	2%	1%	-4%
COC(=O)C1=C(c2cc3ccccc3s2)C[C@@H]2CC[C@H]1N2C(=O)NCc1ccccc1	-23%	-8%	?	?	-3%	?
C[n+]1c2ccccc2nc2ccc(NCCO)cc21	-36%	-12%	18µM*	-8%	-20%	10µM*
CCCCCCCCCC(=O)O[C@H]1CC[C@H]2[C@@H]3CCC4=CC(=O)CC[C@@H]4[C@H]3CC[C@]12C	·	·	19%	·	·	0%
CCCCCc1cc(O)c2c(c1)OC(C)(C)[C@@H]1CCC(C)=C[C@@H]21	·	·	21µM*	·	·	?
CN(C)C(=O)Oc1ccc(OC(=O)c2ccccc2)cc1	-21%	5%	-19%	-2%	?	-18%
CN1C[C@@H]2C[C@@H](c3cccn3-c3ccccn3)N3CCC[C@@]23C1=O	0%	-9%	4%	-3%	-1%	-7%
COc1ccc(CCNC(=O)CCc2c(C)nc3c(-c4ccc(F)cc4)c(C)nn3c2C)cc1OC	9%	·	8.2µM*	?	·	12µM*
Cn1c(=O)c2cc(S(=O)(=O)Nc3ccc4c(c3)OCO4)ccc2n(C)c1=O	-41%	?	2.1µM*	1%	?	7.1µM*
O=C(Nc1ccccc1)N1Cc2ccccc2-n2nncc2C1	-4%	9%	13%	-17%	12%	19%
O=c1c2ccccc2nc(N2CCCC2)n1-c1ccccc1	0%	10%	?	?	7%	15µM*
Cc1ccccc1OP(=O)(Oc1ccccc1C)N1CCOCC1	8%	-3%	?	-17%	15%	?
COC(=O)C1=C(c2ccc3ccccc3c2)C[C@@H]2CC[C@H]1N2C(=O)N1CCCC1	-36%	-9%	2.9µM*	?	-18%	3.3µM*
COC(=O)c1cn(Cc2ccc(F)cc2)c2ccccc12	9%	-21%	?	8%	?	-25%
Cn1cc(NC(=O)CCl)cn1	-22%	?	?	?	?	?
COc1ccc(C(=O)CN2CCCCC2)cc1	-44%	-1%	-10%	-1%	-1%	-1%
CN1C(=O)CN=C(c2ccccc2)c2cc([N+](=O)[O-])ccc21	·	·	?	·	·	17µM*
CN1CCN(/N=C/c2c(O)n(C)c(=O)n(C)c2=O)CC1	4%	19%	0%	6%	14%	-6%
CC(C)NS(=O)(=O)c1ccc2c(c1)oc(=O)n2C	-13%	0%	-17%	-13%	-8%	?
COc1ccc(CN2Cc3cc(N4CCCCC4)ccc3-n3nncc3C2)cc1	-15%	2%	?	?	3%	?
SMILES	HepG2 viability	HT1080NT lethal	TDP1 cell CPT	TGFb SMAD3 inh	HT1080 IDH1KD tx	TDP1 cell noCPT
Cc1ccc(OCC(=O)NCCN2CCN(C(=O)COc3ccc(C)cc3)CC2)cc1	-18%	1%	-7%	?	1%	-21%
Cc1cccc(-n2c(CC3C(=O)Nc4ccc(C)cc43)nc3ccccc3c2=O)c1 (configuration not stated)	-15%	·	?	-25%	·	21µM*
Cc1ccccc1CN1CCCN(Cc2ccc(Cl)cc2)S1(=O)=O	-34%	-14%	2%	-4%	-4%	-17%
Cc1ccc(C(=O)N2CCc3cc(CNC(=O)c4ccnn4C)ccc32)cc1	-12%	·	5.8µM*	1%	·	9.2µM*
Cc1ccc2c(c1)Oc1ccccc1N=C2	-11%	1%	-19%	3%	-1%	?
Cc1sc2ncnc(N3CCN(S(=O)(=O)c4ccc(Br)cc4)CC3)c2c1C	14%	-4%	13µM*	4%	10%	12µM*
CSCCC(N=Cc1c(O)n(-c2ccc(Cl)cc2)c(=O)[nH]c1=O)C(=O)OC(C)(C)C (configuration not stated)	7%	8%	2%	-3%	0%	6%
Cc1ccc(Cn2cccc(C(=O)Nc3cc(C)on3)c2=O)cc1	-21%	·	-24%	-5%	·	-5%
CCN(C(=O)CSc1ncccc1C(=O)Oc1cccc([N+](=O)[O-])c1)c1cccc(C)c1	-23%	0%	-10%	-30%	1%	?
COc1cc2c(cc1OC)C13CCN4CC5=CCOC6CC(=O)N2C1C6C5C3C4 (configuration not stated) (tested in a mixture with another compound)	-7%	9%	13µM*	-15%	5%	?
CC1CCCCN1Cc1c[nH]c2ccccc12 (configuration not stated)	1%	-3%	4.1µM*	-11%	-5%	7.3µM*
O=S(=O)(c1ccc(Cl)cc1)N1CN2CCN(C2)C1	-4%	23%	23µM*	7%	13%	?
CCCCC[C@@H](O)C1C(=O)OC(C)[C@H](O)/C=C/C=C/C=C/C=C/C=C(\C)C(O)C(O)C(O)C[C@H](O)C[C@H](O)C[C@H](O)C[C@H](O)C[C@@H]1O (some centres not stated)	·	·	6%	·	·	0%
NC1C[C@H]1c1ccccc1 (some centres not stated)	·	·	-12%	·	·	-5%
